Laboratory results reported in PMC10726135, “HNF4α isoforms regulate the circadian balance between carbohydrate and lipid metabolism in the liver”.
Whole data set: some 18,000 sequences, median “log2 normalized intensity” near 0.36, cut for the highest 2% near 7.3. The full list was thinned out, with the highest values kept by preference.

Molecular target: T1, HNF4alpha8 (COS-7 nuclear extract) (Homo sapiens, UniProt P41235-5 1-452)
T1 sequence: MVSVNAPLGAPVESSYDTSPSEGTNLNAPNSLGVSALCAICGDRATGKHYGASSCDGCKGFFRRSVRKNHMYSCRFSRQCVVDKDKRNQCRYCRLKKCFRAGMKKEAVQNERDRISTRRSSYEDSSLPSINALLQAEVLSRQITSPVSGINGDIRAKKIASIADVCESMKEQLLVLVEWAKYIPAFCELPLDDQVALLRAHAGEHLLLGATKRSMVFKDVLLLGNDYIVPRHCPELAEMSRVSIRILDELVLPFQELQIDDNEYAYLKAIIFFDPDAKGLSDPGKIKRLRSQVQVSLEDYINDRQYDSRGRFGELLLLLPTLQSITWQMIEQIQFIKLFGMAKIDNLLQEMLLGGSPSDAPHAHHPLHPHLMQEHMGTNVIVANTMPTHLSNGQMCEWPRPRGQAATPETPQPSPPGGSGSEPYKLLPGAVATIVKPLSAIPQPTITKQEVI
Assay: protein-binding microarray; COS-7 nuclear extract on double-stranded Agilent 4x180k PBM; binding buffer, salt, pH and temperature not given in the material; high values mean tight binding
Conditions: chain copies: 2; label: 3' end of strand 1 on the slide; dsDNA, one strand shown
Procedure, shortened: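 A custom Agilent SurePrint G3 4x180k array, spotted in quadruplicate with ~44,000 test sequences as ~60-nt oligonucleotides made double-stranded, was incubated with nuclear extracts. The extracts came from COS-7 cells transiently transfected by CaPO4 with a human HNF4α isoform expression vector. Bound HNF4α was imaged on an Agilent G2565CA scanner at 2-µm resolution, and the binding signal was taken as Agilent software's background-corrected, normalized gProcessedSignal.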

In order of falling binding signal:
1. TACTGGGGATGGACTTTGGCCCTCAGCCCAGCCTAGGGAGATTAGAGTATCGGTCGA  9.48 log2 normalized intensity
2. AAAGAGATTGGACTTTGGCCTGTGAATCCAGCCTAGGGAGATTAGAGTATCGGTCGA  9.05 log2 normalized intensity
3. TTTTTTTTCTTAATTGCCCTTTGCCCTTTGGCCTAGGGAGATTAGAGTATCGGTCGA  9.03 log2 normalized intensity
4. TCTGCAGCAGATGGCCAGCCTTTGGACTTTGCCTAGGGAGATTAGAGTATCGGTCGA  8.08 log2 normalized intensity
5. TCTGATGCCATGATAAGCAGTGTGGACTTTGCCTAGGGAGATTAGAGTATCGGTCGA  7.54 log2 normalized intensity
6. GGGATGGACTTTGGCCCTCAGCCCAATGTGGCCTAGGGAGATTAGAGTATCGGTCGA  7.1 log2 normalized intensity
7. GATTGGACTTTGGCCTGTGAATCCACATTCGCCTAGGGAGATTAGAGTATCGGTCGA  6.47 log2 normalized intensity
8. CCCCGCCCGCAGCCCAGTCTTGGCCCCACCGCCTAGGGAGATTAGAGTATCGGTCGA  6.38 log2 normalized intensity
9. TACAGGCGTGAGCCACCGCGCCCCGCCCCCGCCTAGGGAGATTAGAGTATCGGTCGA  6.17 log2 normalized intensity
10. GGACTTTGGCCCTCAGCCCAATGTGGTAGGGCCTAGGGAGATTAGAGTATCGGTCGA  6.09 log2 normalized intensity
11. GAAACTTATTGTGAACTGGAGCAAAGGTCAGCCTAGGGAGATTAGAGTATCGGTCGA  5.97 log2 normalized intensity
12. TGTGTCAAAGGTCACTTAGTCCCTAAGTCTGCCTAGGGAGATTAGAGTATCGGTCGA  5.26 log2 normalized intensity
13. AGACTTTTTTTTTCTTAATTGCCCTTTGCCGCCTAGGGAGATTAGAGTATCGGTCGA  5.04 log2 normalized intensity
14. TCTCAGGTGAGCAGAGGGAGGACAAAGTTCGCCTAGGGAGATTAGAGTATCGGTCGA  5.01 log2 normalized intensity
15. TTGCCCTTTGCCCAACCCTCTCCCACTCCCGCCTAGGGAGATTAGAGTATCGGTCGA  4.93 log2 normalized intensity
16. TTATCTTGATGGTTAAAGTCCAATCTTCTGGCCTAGGGAGATTAGAGTATCGGTCGA  4.82 log2 normalized intensity
17. GAGTTATCTTCCTCCCCCCTTGGCTACATGGCCTAGGGAGATTAGAGTATCGGTCGA  4.15 log2 normalized intensity
18. TGCCATGATAAGCAGTGTGGACTTTTTCCTGCCTAGGGAGATTAGAGTATCGGTCGA  3.69 log2 normalized intensity
19. AAGAAACTCGTGGCATTTTTGCCCCTGCCCGCCTAGGGAGATTAGAGTATCGGTCGA  3.61 log2 normalized intensity
20. CCCTGGTCTCTCTTACCCAACCAAAAACAAGCCTAGGGAGATTAGAGTATCGGTCGA  3.38 log2 normalized intensity
21. GCCACATCCCCCACACCGAGATAGTAGAGAGCCTAGGGAGATTAGAGTATCGGTCGA  3.27 log2 normalized intensity
22. ACAGTAGACTTTTTTTTTCTTAATTGCCCTGCCTAGGGAGATTAGAGTATCGGTCGA  3.18 log2 normalized intensity
23. GAACAGCAAGACTTTGGCCCTGCAGACTTTGCCTAGGGAGATTAGAGTATCGGTCGA  3.02 log2 normalized intensity
24. CGCTGCGGGTCACGTGCCGCTGCGGGTCACGCCTAGGGAGATTAGAGTATCGGTCGA  2.61 log2 normalized intensity
25. TTCCCTACCCCCTGGGAGTAACCTGCTTGTGCCTAGGGAGATTAGAGTATCGGTCGA  2.25 log2 normalized intensity
26. AAACTTCCACTAACTTGAGTGTGCACCCTGGCCTAGGGAGATTAGAGTATCGGTCGA  1.93 log2 normalized intensity
27. TTTGTGATTACATTGAGTCCACTGAGATCAGCCTAGGGAGATTAGAGTATCGGTCGA  1.91 log2 normalized intensity
28. CACTTTCCACTCTCTACTGATATGTCCTCCGCCTAGGGAGATTAGAGTATCGGTCGA  1.83 log2 normalized intensity
29. AGCATGGAGAAAATTCTGGACCTTCTTATCGCCTAGGGAGATTAGAGTATCGGTCGA  1.59 log2 normalized intensity
30. TAGGCATTGTCTTGAAAGATAAAGTGTCTCGCCTAGGGAGATTAGAGTATCGGTCGA  1.48 log2 normalized intensity
31. TTTGATGGACATTGCTGGTGGTGGTAGATCGCCTAGGGAGATTAGAGTATCGGTCGA  1.45 log2 normalized intensity
32. TTTTAAATACCTTTTTGGGACTGATAACTTGCCTAGGGAGATTAGAGTATCGGTCGA  1.23 log2 normalized intensity
33. CACTTGTAGGCCTGTGTGCATGGAGTGCACGCCTAGGGAGATTAGAGTATCGGTCGA  0.798 log2 normalized intensity
34. ACCTCTCTGATGCCATGATAAGCAGTGTGGGCCTAGGGAGATTAGAGTATCGGTCGA  0.716 log2 normalized intensity
35. CCGCAGCGCTGGTGGCTGCAAGGTTTGTGTGCCTAGGGAGATTAGAGTATCGGTCGA  0.472 log2 normalized intensity
36. CTGAATCTCCCAGTGCTTTGATCTTCAACTGCCTAGGGAGATTAGAGTATCGGTCGA  0.419 log2 normalized intensity
37. TTATCATTACTTCTCAACTGATATGGCTCTGCCTAGGGAGATTAGAGTATCGGTCGA  0.393 log2 normalized intensity
38. AGAATGACCAGGAGTTTGGGATCAGACACGGCCTAGGGAGATTAGAGTATCGGTCGA  0.332 log2 normalized intensity
39. GTGACTTGAAAGGGACTTAGAATCGAATTGGCCTAGGGAGATTAGAGTATCGGTCGA  -0.0805 log2 normalized intensity
40. ACTTCTGAGTTTTATCAGCTTCCCTGAGATGCCTAGGGAGATTAGAGTATCGGTCGA  -0.495 log2 normalized intensity
41. GACCATCACCACTTCAAGCTTGGTATGCTTGCCTAGGGAGATTAGAGTATCGGTCGA  -0.696 log2 normalized intensity
42. TGAATTCTGCAGCAGATGGCCAGCCTTTGGGCCTAGGGAGATTAGAGTATCGGTCGA  -0.939 log2 normalized intensity
43. CAAATAACATTCCTAACATTCTTCCTCACAGCCTAGGGAGATTAGAGTATCGGTCGA  -0.982 log2 normalized intensity
